CHT block: inhibits the human high affinity choline transporter; Q9GZV3; CHT-expressing cells, membrane potential dye, choline response; active compounds read low; B-score at 10 µM; actives 0.86% (n = 310,000); AID 488975;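 active means B-score over 3 SD under the library average, and starting fluorescence ratio not unusually high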;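 further: choline stimulus applied at its EC90 after an EC20 pre-addition; B-score computed on integrated fluorescence ratio after choline addition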
Target sequence (Q9GZV3 whole entry, looked up): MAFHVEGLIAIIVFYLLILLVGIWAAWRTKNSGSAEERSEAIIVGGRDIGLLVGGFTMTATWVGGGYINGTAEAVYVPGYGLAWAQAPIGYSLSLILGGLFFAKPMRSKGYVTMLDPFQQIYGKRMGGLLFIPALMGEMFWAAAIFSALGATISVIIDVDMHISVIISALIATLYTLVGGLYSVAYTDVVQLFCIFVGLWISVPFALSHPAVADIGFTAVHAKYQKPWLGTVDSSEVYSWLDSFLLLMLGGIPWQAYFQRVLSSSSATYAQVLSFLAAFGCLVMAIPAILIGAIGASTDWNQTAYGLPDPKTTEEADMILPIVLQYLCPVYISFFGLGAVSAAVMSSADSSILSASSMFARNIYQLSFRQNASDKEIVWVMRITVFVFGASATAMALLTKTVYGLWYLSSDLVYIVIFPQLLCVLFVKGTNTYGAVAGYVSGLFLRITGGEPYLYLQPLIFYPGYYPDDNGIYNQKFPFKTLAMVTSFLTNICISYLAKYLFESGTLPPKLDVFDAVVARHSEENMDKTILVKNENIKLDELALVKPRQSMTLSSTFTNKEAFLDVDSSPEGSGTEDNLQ
TMEM16A inh: inhibitors of mouse TMEM16A calcium-activated chloride channel. Q8BHY3. HEK293 TMEM16A/YFP iodide influx fluorescence, ionomycin. normalized B-score (activity score, 25-100; higher = stronger inhibition) at 10 µM. actives 1.2% (n = 310,000). AID 588511;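 active means ratio plate-corrected score three or more library SD toward inhibition, starting fluorescence score within five deviations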;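 further: score derived from kinetic fluorescence span divided by baseline fluorescence per well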
TMEM16A act: activates or potentiates the mouse TMEM16A chloride channel; HEK293 TMEM16A/YFP-H148Q/I152L, iodide quench fluorescence; active compounds read low; AID 623877; Q8BHY3; actives 0.3% (n = 340,000); B-score at 10 µM;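 active means fluorescence-ratio B-score plate-corrected deviation score at least 3 library SD below zero, with starting fluorescence score within 5 deviations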;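 further: channel opened by trigger with iodide after compound preincubation; score built on the fluorescence ratio of max minus min over baseline; more negative score means more quench and so TMEM16A activation or potentiation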
CHT PAM: allosterically activates the human high affinity choline transporter | CHT-expressing cells, membrane potential dye, choline EC20; active compounds read high; LV-AA mutant CHT in HEK293 cells | actives 0.49% (n = 310,000) | B-score at 10 µM | Q9GZV3 | AID 488977;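 active means initial fluorescence not abnormally high and integrated response B-score, plate-corrected, over 3 SD above library mean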
The depositor's hits bear a star; i = inactive; . = no result shown. An excerpt weighted towards active compounds, which were near 2.3% of everything screened.

SMILES	CHT block	TMEM16A inh	TMEM16A act	CHT PAM
CCOc1ccc(NC(=O)CN(C)C(=O)CCNC(=O)c2ccc(Br)cc2)cc1OCC	i	i	i	i
Cc1ccc(CNC(=O)CN2C(=O)CSc3ccc(S(=O)(=O)N4CCCCC4)cc32)cc1	i	i	i	i
CC(C)(c1ccccc1)c1ccc(OCC(O)CNC2CCN(Cc3ccccc3)CC2)cc1 (centres undefined)	i	100*	i	i
COc1cccc(N2CCN(C(=O)c3oc4ccccc4c3NC(=O)Cc3ccc(OC)c(OC)c3)CC2)c1	i	i	i	i
COc1ccc(OC)c2cc3ccccc3cc12	.	.	-8.33*	.
Cc1cc(NC2CCCCC2)nc(NCc2ccccc2)n1	i	100*	i	i
COc1ccc(Br)cc1/C=N/NC(=O)c1cc(OC)c(OC)c(OC)c1	i	i	i	i
O=C(Nc1ccc(Cl)cc1)Nc1ccccc1NS(=O)(=O)c1cccs1	i	100*	i	i
Cc1cc(N2CCN(c3ccccn3)CC2)n2cc(-c3ccccc3)nc2n1	i	i	i	i
CCOC(=O)C1=NN(C(=O)c2ccc(C)cc2)C(O)(c2ccc(Cl)cc2)C1 (centres undefined)	i	100*	i	i
CCN(CC)CCCNc1ccc(-c2nnc(-c3ccc(OCC(C)C)cc3)o2)cn1	i	i	-5.64*	i
CC1=C(C)/C(=N\OS(=O)(=O)c2ccc(C)cc2)C=CC1=O	i	25*	-4.76*	i
CC(C)C(=O)Nc1ccc(-c2csc(-c3ccccc3)n2)cc1	i	i	i	i
Cc1occc1C(=O)Nc1cnn(CCCC(=O)O)c1	i	i	i	i
O=C(Nc1ccc(F)cc1)c1ccc2c(=O)n3c(nc2c1)CCCCC3	i	25*	i	i
CC(C)(C)c1ccc(Cn2c(=N)n(CC(O)c3ccco3)c3ccccc32)cc1 (centres undefined)	-6.58*	i	i	i
O=C(NC(=S)NNC(=O)c1cccs1)c1ccccc1	i	i	i	i
O=C(Cn1nc(-c2ccc(Cl)cc2)ccc1=O)NCC1CCCO1 (centres undefined)	i	i	-16.7*	i
CNc1nc(SCc2ccc(C)cc2)nc2c1CCCC2	i	100*	i	i
c1ccc(-c2nc(-c3ccccn3)no2)cc1	i	i	i	i
O=c1[nH]c2cc(Cl)c(Br)cc2o1	.	.	i	.
Cc1cccc(OCC(=O)OCC(=O)Nc2sccc2C(N)=O)c1	.	.	i	.
COc1cc(/C=N/n2cnnc2)ccc1OCC(=O)N1CCOCC1	i	i	i	9.61*
CCn1c(COc2cccc3ccccc23)nnc1SCC(=O)OC1CCCCC1	i	100*	i	i
O=C(O)Cc1cn(Cc2cccc(Cl)c2)c2ccccc12	i	i	i	i
SMILES	CHT block	TMEM16A inh	TMEM16A act	CHT PAM
CC(=O)N/C(=C\c1ccc(Br)s1)C(=O)O	i	i	i	i
CCCSc1nnc(N2C(=O)C(O)=C(C(=O)c3ccco3)C2c2ccccc2F)s1 (centres undefined)	i	i	-4.77*	i
CC(C)N1C(=O)CCC1C(=O)NCc1cccs1 (centres undefined)	i	i	i	i
O=C(COc1ccc(Cl)cc1)N1CCN(C(=O)c2cccs2)CC1	i	i	i	i
COc1cc(/C=C2/C(=N)N3C(SC)=NSC3=NC2=O)ccc1OC(=O)c1ccco1	-6.48*	i	i	i
N#CC(c1cccc(Cl)c1)c1ccc2c(C(F)(F)F)cc(C(F)(F)F)nc2n1 (centres undefined)	i	100*	-4.8*	i
O=C(Cc1ccc(Br)cc1)OCC(=O)N1CCc2ccccc2C1	i	i	i	i
Nc1ccc2nc3c(=O)n(CCc4ccccc4)c(=O)[nH]c3nc2c1	i	i	-6.58*	i
O=S(=O)(c1cccs1)N1CCN(CC(O)COc2cc(Cl)ccc2Cl)CC1 (centres undefined)	i	25*	-14.5*	i
COc1cc(SC)ccc1C(=O)N(CC(=O)Nc1ccccc1Br)Cc1ccco1	i	i	i	i
COc1ccccc1-n1cc(-c2ccc(Cl)cc2)[nH]c1=O	i	i	i	i
CCCCNC(=O)CCC(=O)Nc1ccc2nc(N3CCOCC3)cc(C)c2c1	i	i	i	i
C=CCn1c(=O)c2ccccc2n2c(SCC(=O)NC(C)C)nnc12	.	.	i	.
Clc1cccc(-c2nnc(SC/C=C/c3ccccc3)n2Cc2ccco2)c1	i	i	i	7.3*
Nc1ccc(/C=C/C(=O)c2cccs2)cc1	i	i	-5.74*	i
COC(=O)c1ccc(N2CCN(C)CC2)c(NC(=O)c2ccc(Br)o2)c1	-5.33*	i	i	i
COc1cccc(CN(C)C(=O)CN2C(=O)NC(c3ccccc3)(c3ccccc3)C2=O)c1	.	.	-48.2*	.
C[C@H](CO)N1C[C@H](C)[C@@H](CN(C)C(=O)Nc2ccc(C(F)(F)F)cc2)Oc2c(NC(=O)CCC(F)(F)F)cccc2C1=O	.	.	i	.
Cc1onc(-c2c(F)cccc2Cl)c1C(=O)OCC(=O)NC1CC1	i	i	i	i
CCCN1CCN(S(=O)(=O)c2ccc(-n3cnnn3)cc2)CC1	i	i	i	i
CCOC(=O)c1c(NC(=O)C2c3ccccc3Oc3ccccc32)sc(C(=O)N(CC)CC)c1C	i	i	i	i
CSCC(C)N1CCC(n2nccc2NC(=O)CCOc2ccccc2)CC1 (centres undefined)	i	i	i	i
Cc1ccccc1NC(=O)CSc1nnc(-c2ccco2)c(-c2ccco2)n1	i	25*	i	i
COc1ccc(/C=N/N=C2/NC(=O)CC(C(=O)O)S2)cc1 (centres undefined)	i	i	i	i
Cc1ccc(C(C)(c2ccc(N)cc2)c2ccc(N)cc2)cc1	i	i	i	i
SMILES	CHT block	TMEM16A inh	TMEM16A act	CHT PAM
CCC1CCCCN1S(=O)(=O)c1ccc(C(=O)Nc2nnc(-c3cccs3)o2)cc1 (centres undefined)	i	25*	i	i
N#C/C(N=Nc1ccccc1O)=N\Nc1ccccc1O	-10.8*	100*	i	i
NS(=O)(=O)c1ccc(CCNC(=O)COC(=O)C2CCC2)cc1	i	i	-4.6*	i
O=S(=O)(c1cc(F)ccc1F)N1CCN2CCCC2C1 (centres undefined)	i	i	i	i
CC(C)CCn1nnnc1C(C(C)C)N1CCC(C(N)=O)CC1 (centres undefined)	i	100*	i	i
Cc1cccc(SCC(=O)Nc2ccccc2[N+](=O)[O-])c1	i	i	i	i
